The list is not random: actives were taken first. Their share in the collection is about 9.5%.
ALDH1A1 inh – inhibitors of human aldehyde dehydrogenase 1A1 | Potency, µM (series often up to 75.3 µM), for the others: top-dose activity, negative = inhibition, actives largely listed as inhibitors | Purified ALDH1A1, NADH fluorescence, propionaldehyde substrate | AID 1030 | P00352 | 220,000 compounds, 7.3% hits; active = well fitted inhibition curve with a large enough effect, not every such curve was filed as active; inconclusive = small, poorly fitted or top-dose-only effect, or another doubt; inactive = no such curve, though single readings can be large or run the other way;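 also: plate controls were no enzyme wells and a reference inhibitor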
Target sequence (P00352 whole entry, looked up): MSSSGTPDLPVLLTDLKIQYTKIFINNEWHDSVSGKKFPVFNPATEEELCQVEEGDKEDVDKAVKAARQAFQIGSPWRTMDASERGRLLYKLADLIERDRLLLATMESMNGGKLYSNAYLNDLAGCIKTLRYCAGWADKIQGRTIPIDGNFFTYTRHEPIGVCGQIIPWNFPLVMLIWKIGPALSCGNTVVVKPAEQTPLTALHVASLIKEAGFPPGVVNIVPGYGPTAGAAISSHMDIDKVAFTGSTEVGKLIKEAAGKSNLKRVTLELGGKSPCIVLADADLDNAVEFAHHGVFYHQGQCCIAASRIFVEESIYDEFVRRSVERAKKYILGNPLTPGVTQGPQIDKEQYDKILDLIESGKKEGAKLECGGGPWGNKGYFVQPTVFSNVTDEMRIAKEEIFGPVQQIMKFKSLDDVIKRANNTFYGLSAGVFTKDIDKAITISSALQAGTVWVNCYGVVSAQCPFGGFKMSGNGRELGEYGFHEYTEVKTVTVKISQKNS
HPGD block – HPGD (human) dehydrogenase inhibition; P15428; purified HPGD, NADH fluorescence kinetic, PGE2 substrate; Potency, µM, for the others: top-dose activity change, negative = inhibition, most hits filed as inhibitors; 150,000 compounds, 4.3% hits; active = well fitted inhibition curve with a large enough effect, not every such curve was filed as active; inconclusive = small, poorly fitted or top-dose-only effect, or another doubt; inactive = no such curve, though single readings can be large or run the other way
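20 nM HPGD preincubated 15 min at room temperature with compound in 50 mM Tris-HCl pH 8, 0.01% Tween 20. Started with 1 mM NAD+ and 30 uM prostaglandin E2; NADH fluorescence (360/450 nm) read 5 times over 30-s intervals, last minus first.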
Tau FP inhib – tau fibrillization inhibition (FP) | 280,000 compounds, 0.39% hits | Potency, µM (doses to about 57.7 µM), inactives show at the top dose activity, negative = inhibition, usual class: inhibitors | AID 1468 | P10636 | K18 P301L tau heparin fibrillization, Alexa594 FP, 6 h; also: nearly all actives have a fitted effect of over 55% in size
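Recombinant K18 P301L […], labeled with Alexa 594 at 0.24 uM over 15 uM unlabeled; heparin inducer 20 uM final; 37 C, 6 hr; FP endpoint.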
NPSR antagonist – blocks cAMP signaling of the human neuropeptide S receptor; CHO-NPSR cells, cAMP TR-FRET, antagonist mode; Potency, µM (highest dose often 38.3 µM), inactives show at the top dose activity change, negative = inhibition, hits mostly inhibitors; 220,000 compounds, 1% hits; AID 1461; also: nearly all actives have a fitted effect of over 50% in size
Tau fluor counter – counter-screen for tau fibril formation inhibitors; tau K18 P301L Alexa594 fluorescence, heparin fibrillization; Potency, µM (series often up to 57.7 µM), for inactives: top-dose activity change, negative = decrease; 280,000 compounds, 0.93% hits; AID 1463; also: nearly all actives have a fitted effect of over 55% in size
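Human tau K18 P301L (15 uM unlabeled, 0.24 uM Alexa 594-labeled) in 100 mM sodium acetate pH 7 with 20 uM heparin, 6 hr at 37 C. ThT 30 uM added, 1 hr ambient; Alexa 594 FP and total fluorescence read at 555/632 nm.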
Tau fibril ThT – blocks human tau fibril formation measured by thioflavin T. Potency, µM (doses to about 57.4 µM), without a hit: at the top dose activity, negative = inhibition, usual class: inhibitors. P10636. AID 1460. 270,000 compounds, 2.1% hits. recombinant tau K18 P301L (four-repeat tau fragment), heparin-induced fibrillization, ThT fluorescence; also: nearly all actives have a fitted effect of over 55% in size
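In this qHTS, human K18 P301L tau is incubated with compound and heparin for 6 hr at 37 C, and Thioflavin T fluorescence then reports fibril load.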
* = called active by the depositor; [ ] = dose if it differs, or a comment. Unless noted, calls follow the shape of the dose curve; as a rule, active = well fitted curve in the direction sought with a large enough effect; inconclusive = small, poorly fitted or top-dose-only effect, or another doubt; inactive = no such curve, though single readings can be large; an effect the other way counts as inactive or inconclusive. Unless noted, % is scaled to controls: 0 for no effect and ±100 for the full control effect; potency is read from the fitted curve at half-maximal effect.

What do the screens show for `COc1ccccc1Oc1ccc(N/C=C/C(=O)c2ccco2)cc1`?
ALDH1A1 inh: -8.3%; Tau FP inhib: 7.7%; NPSR antagonist: -35.2%; Tau fluor counter: inconclusive; Tau fibril ThT: inconclusive

What do the screens show for `O=C(CCc1ccc(O)cc1)c1c(O)cc(O)cc1O`?
ALDH1A1 inh: -13.2%; HPGD block: 35.5µM*; Tau FP inhib: 2.5%; NPSR antagonist: -17.6%[46.1 µM]; Tau fluor counter: inconclusive; Tau fibril ThT: inconclusive

What do the screens show for `O=C(COc1ccccc1)Nc1ccc2c(c1)C(=O)N(CC1CCCO1)C2=O` (centres undefined)?
ALDH1A1 inh: inconclusive; Tau FP inhib: 6.6%; NPSR antagonist: -3.0%; Tau fluor counter: -11.9%; Tau fibril ThT: -12.3%

How did CCC(OC(=O)c1cccs1)C(=O)NCc1ccco1 (centres undefined) do in these assays?
ALDH1A1 inh: 22.4µM*; HPGD block: -15.2%; Tau FP inhib: -9.4%; NPSR antagonist: -0.9%[46.1 µM]; Tau fluor counter: -2.5%; Tau fibril ThT: -21.7%

What do the screens show for `N#Cc1c(NC(=O)C2CC(c3ccccc3O)=NO2)sc2c1CCC2` (centres undefined)?
ALDH1A1 inh: 11.2µM*; HPGD block: 25.1µM*; Tau FP inhib: -13.1%; NPSR antagonist: -3.4%; Tau fluor counter: inconclusive; Tau fibril ThT: -14.6%

What do the screens show for `O=[N+]([O-])c1ccc(/C=N/Nc2nc(-c3ccccc3)c3cc(Br)ccc3n2)o1`?
ALDH1A1 inh: 9.0%; HPGD block: -13.5%; Tau FP inhib: 2.4%; NPSR antagonist: inconclusive; Tau fluor counter: -25.4%; Tau fibril ThT: 2.82µM*

What do the screens show for `N#CC1=C(N)OC2=C(C(=O)CCC2)C12CCN(C(=O)OCc1ccccc1)CC2`?
ALDH1A1 inh: inconclusive; HPGD block: -24.2%; Tau FP inhib: 4.5%; NPSR antagonist: -5.7%[46.1 µM]; Tau fluor counter: 1.1%; Tau fibril ThT: -5.7%

Results for NNC(=O)c1ccc(Cn2cc(Cl)cn2)cc1 ?
ALDH1A1 inh: 11.2µM*; HPGD block: -4.5%; Tau FP inhib: 3.2%; NPSR antagonist: 8.0%; Tau fluor counter: 0.3%; Tau fibril ThT: -1.1%

What do the screens show for `COc1ccc(CC(=O)Nc2ccc3c(c2)CCC3)cc1OC`?
ALDH1A1 inh: -6.7%; HPGD block: -6.8%; Tau FP inhib: -3.0%; NPSR antagonist: inconclusive; Tau fluor counter: -7.8%; Tau fibril ThT: -2.2%

How did Cc1ccc(C)c(N(CC(=O)N/N=C/c2ccc(-c3ccc([N+](=O)[O-])cc3)o2)S(=O)(=O)c2ccccc2)c1 do in these assays?
ALDH1A1 inh: inconclusive; HPGD block: -20.2%; Tau FP inhib: 11.9%; NPSR antagonist: inconclusive; Tau fluor counter: inconclusive; Tau fibril ThT: inconclusive

Results for COc1cc(/C=N\Nc2nc3ccccc3o2)cc(OC)c1OC ?
ALDH1A1 inh: 6.6%; HPGD block: -13.1%; Tau FP inhib: 5.4%; NPSR antagonist: -2.7%[46.1 µM]; Tau fluor counter: -26.0%; Tau fibril ThT: inconclusive

Results for S=C([S-])NCCNC(=S)[S-].[Zn+2] ?
ALDH1A1 inh: 11.2µM*; HPGD block: 10µM*

How did Nc1cc(Nc2ccc(Br)cc2)nc(N)n1 do in these assays?
Tau FP inhib: -5.0%; NPSR antagonist: 1.8%; Tau fluor counter: inconclusive; Tau fibril ThT: inconclusive

How did COc1ccc(-c2csc(NC(=S)NC(=O)c3cccs3)n2)cc1OC do in these assays?
ALDH1A1 inh: 11.2µM*; Tau FP inhib: inconclusive; NPSR antagonist: -34.5%; Tau fluor counter: inconclusive; Tau fibril ThT: inconclusive

Results for COc1cccc(NC(=O)C(=O)NCCc2csc(-c3ccc(C)cc3)n2)c1 ?
Tau FP inhib: -9.5%; Tau fluor counter: -16.5%; Tau fibril ThT: -11.8%

Results for CCOc1cccc2cc(C(=O)Nc3nccs3)c(=O)oc12 ?
ALDH1A1 inh: 0.5%; HPGD block: -3.5%; Tau FP inhib: -8.2%; NPSR antagonist: -5.8%[46.1 µM]; Tau fluor counter: -11.2%; Tau fibril ThT: -12.8%

What do the screens show for `Cc1cc(O)c(C(C)C)cc1NS(=O)(=O)c1ccccc1`?
ALDH1A1 inh: 14.1µM*; HPGD block: -8.1%; Tau FP inhib: 4.7%; NPSR antagonist: -5.2%[46.1 µM]; Tau fluor counter: -10.7%; Tau fibril ThT: -1.8%
